These results are taken from the supplement of paper PMC6555819.

What all share (experiment): PBM binding z-score (relative to random genomic background probes); higher = stronger binding; sequences stand for … in GC…GCGATTGACAGCGTAGAATGAAGG
Assay [1] relates to RARb homodimer (NR concentration 270 nM). In outline:
(§1)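 On custom Agilent 4×180K arrays, double-stranded probes with 34-nt variable regions carried direct-repeat seeds, single-nucleotide variants, half-site ablations or random human genomic background. Ligand-free nuclear receptor dimers were applied for 1 h, and binding was read with antibodies against each partner (one per run). Binding z-scores come from regression-normalized fluorescence, with the random background probes as reference.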

Assay [2] deals with RARg:RXRa (NR concentration 270 nM, RXRa partner concentration 90 nM). In short, it runs like this:
as §1

Assay [3] has as its system RARg homodimer (NR concentration 270 nM). In outline:
as §1

Assay [4] deals with RXRa DBDmut IVT, anti-RXR (DBD mutation: RXRa K156A/R161A, NR concentration 90 nM). In outline:
as §1

Assay [5] deals with RXRa homodimer (NR concentration 180 nM). In outline: as §1
For assay [6], the system named is THRa:RXRa (NR concentration 90 nM, RXRa partner concentration 90 nM). In outline:
as §1

Assay [7] deals with THRa homodimer (NR concentration 90 nM). In short, it runs like this:
as §1

In assay [8] the test system is VDR homodimer (NR concentration 270 nM). In outline:
as §1

As to CCTACTGGGCCATTCAGAGGTCATTGATCATATG, the PBM binding z-score was determined as 3.93 in assay [1]; 4.35 in assay [2]; 2.99 in assay [3]; 1.44 in assay [4]; 3.55 in assay [5]; 3.14 in assay [6]. Also, the PBM binding z-score in assay [7] amounted to 1.18; in assay [8], 3.37.

For the sequence CTATGTAGGTTAAGGGGGTCATTCATTTTGAAAG, the PBM binding z-score in assay [1] came to 3.81; in assay [2], 4.91; in assay [3], 3.98; in assay [4], 2.28; in assay [5], 5.74; in assay [6], 3.64. For the same sequence, the figures for the PBM binding z-score in assay [7] and in assay [8] were 1.93 and 5.01, respectively.

CCTGCTAGGTCATGGTCAGGTAATCTACAGTATG: the PBM binding z-score in assay [1] was 3.22; in assay [2] it was 4.26; in assay [3], 4.73; in assay [4], 1.77; in assay [5], 3.01; in assay [6], 3.55. For the same sequence, the PBM binding z-score in assay [7] is 1.97; in assay [8], 0.414.

As to TTATCAAGGTGAAAGGTCGTTGATGCACGCCTTG, the PBM binding z-score stood at 2.42 in assay [1]; 4.25 in assay [2]; 2.44 in assay [3]; 0.854 in assay [4]; 5.89 in assay [5]; 3.44 in assay [6]. Moreover, the PBM binding z-score was 1.19 in assay [7] and 1.54 in assay [8].

For the sequence ATATGTAGGTTATCGGGTCATTCATTTTGCGCAT, the PBM binding z-score in assay [1] was 3.18; in assay [2] it was 3.28; in assay [3], 2.49; in assay [4], 1.65; in assay [5] it was 3.49; in assay [6] it was 3.53. The PBM binding z-score in assay [7] is 2.79; in assay [8] it was 3.

Turning to TCGAGTAGGTTACGGGGGCGTTCAGGGATGAAGA, the PBM binding z-score in assay [1] is 1.66; in assay [2], 2.9; in assay [3], 1.99; in assay [4] it was 1.4; in assay [5], 2.05; in assay [6], 3.24. In addition, the PBM binding z-score in assay [7] was determined as 1.34; in assay [8], 3.52.

Take CGTCCAAGGTCAGAGAGGTCACTGAATGCCGAGT: the PBM binding z-score in assay [1] was 5.89; in assay [2], 7.04; in assay [3] it was 7.93; in assay [4], 3.39; in assay [5], 6.93; in assay [6], 4.71. The PBM binding z-score stood at 3.53 in assay [7] and 6.07 in assay [8].
